Results on 44 compounds are retold here after PubChem BioAssay AID2330 (Broad Institute, 2010).

The structures appear in SMILES notation. Among all 37,000 compounds or so, about 2,800 (7.6%) were called active. Inconclusive results (about 1%) are left out. No stated cut-off is given here; in the data, active means inhibition above about 80%; inconclusive means no clear call, values can overlap the other calls; inactive means below that. The list comes from a sample in which actives are over-represented; it also holds similar structures and randomly drawn compounds.

This assay in a line: NOMO-1 AML cell viability reduction, primary screen, STK33 inhibitor project, CellTiter-Glo luminescence (AID 2330). To be noted: NOMO-1 AML viability, 72 h, hits give high values, concentration not given here. A general note: Cellular ATP, detected with luciferase, serves as a proxy for viable cell number.
In general, inhibition refers to the drop in the measured response relative to a control, in per cent. Turning to `Cc1ccc(NC(N)=O)cc1`, the inhibition was 0.872% (inactive). With `COC(=O)c1ccc(C(=O)OC)c(NC(=O)COc2ccc(C)cc2)c1` the figure was 13.3% (inactive). With `Cc1ccnc(NC(c2cccc(Br)c2)c2ccc3ccc(C)nc3c2O)c1` (centres undefined), the inhibition was 126% (active). For `COc1ccc(NC(=O)Nc2ccc3c(c2)CC(=O)N([C@@H](C)CO)C[C@H](C)[C@@H](CN(C)S(=O)(=O)c2cn(C)cn2)O3)cc1`, the inhibition is -12.8% (inactive). For `C[C@@H]1CN([C@@H](C)CO)C(=O)c2cccc(NC(=O)c3ccc(-c4nccs4)cc3)c2O[C@H]1CN(C)C(=O)Nc1ccccc1`, the inhibition is -9.67% (inactive). With `Cc1cc(=O)[nH]c(SCC(=O)Nc2cccc3ccccc23)n1` the figure was -1.97% (inactive); with `C[C@H](CO)N1C[C@H](C)[C@H](CN(C)Cc2ccc3c(c2)OCO3)Oc2c(NC(=O)NC3CCCCC3)cccc2C1=O`, 42.4% (inactive); with `COc1cc(NC(=O)COc2ccc(Cl)cc2C)c(OC)cc1Cl`, -5.6% (inactive). In the case of `O=C1C2=C(Nc3ccccc3S(=O)(=O)C2c2ccc(Cl)cc2)c2ccccc21` (centres undefined) it was 121% (active); in that of `COC(=O)c1ccccc1NC(=O)CSc1n[nH]c(-c2ccncc2)n1`, 19.3% (inactive); in that of `COc1ccc(S(=O)(=O)N(C)C[C@H]2Oc3ccc(NC(=O)Nc4c(C)noc4C)cc3C(=O)N([C@H](C)CO)C[C@H]2C)cc1`, 8.03% (inactive). In the case of `COc1ccc(NC(=O)Nc2ccc3c(c2)C(=O)N([C@@H](C)CO)C[C@H](C)[C@@H](CN(C)Cc2ccc4c(c2)OCO4)O3)cc1` it was 25% (inactive); in that of `CC(=O)Nc1ccc(Nc2c3c4c(cccc4[nH]c2=O)C(=O)c2ccccc2-3)cc1`, 115% (active). On to `C[C@H]1CN([C@@H](C)CO)C(=O)c2cc(NC(=O)Nc3ccc4c(c3)OCO4)ccc2O[C@@H]1CN(C)CC1CCCCC1`, for which the inhibition is 31.9% (inactive). With `COc1ccc(C)c(Cn2c(-c3nonc3N)nc3ccccc32)c1` the figure was 112% (active). In the case of `C[C@H](CO)N1C[C@H](C)[C@@H](CN(C)Cc2ccc(C(F)(F)F)cc2)Oc2c(NC(=O)NC3CCCCC3)cccc2C1=O` it was 83.9% (active); in that of `CC(=O)Oc1ccc(N(C(C)=O)S(=O)(=O)c2ccc(Cl)cc2)cc1`, 42.4% (inactive).

Regarding `C[C@@H]1CN([C@@H](C)CO)C(=O)c2cc(NS(=O)(=O)c3ccccc3)ccc2O[C@H]1CN(C)CC1CC1`, the inhibition was -13.4% (inactive). With `C[C@@H]1CN([C@H](C)CO)C(=O)Cc2cc(NC(=O)Cc3cn(C)c4ccccc34)ccc2O[C@@H]1CN(C)Cc1ccc(C(F)(F)F)cc1` the figure was 112% (active). Take `Cc1cccc(N(CC(=O)Nc2cccc([N+](=O)[O-])c2)S(C)(=O)=O)c1C`: the inhibition was -1.91% (inactive). For `C[C@@H]1CN([C@@H](C)CO)C(=O)c2cc(NS(=O)(=O)c3ccccc3)ccc2O[C@H]1CN(C)CC1CCCCC1`, the inhibition was -8.05% (inactive). Regarding `O=C(Nc1ccc(OCc2ccccc2)cc1)OCC1CN(Cc2ccccc2)CCO1` (centres undefined), the inhibition is 113% (active).

On to `CC(C)NC(=O)Nc1cccc2c1O[C@H](CN(C)S(=O)(=O)c1cccs1)[C@@H](C)CN([C@H](C)CO)C2=O`, for which the inhibition is -9.32% (inactive).

As to `C=CCn1c(=O)c(C(=O)NCc2ccccn2)c(O)c2ccccc21`, the inhibition was -12.4% (inactive). In the case of `CCOC(=O)c1cnc2cc(C(F)(F)F)ccc2c1N1CCCCCC1` it was 13.2% (inactive); in that of `COC(=O)c1ccc(NC(=O)CN(c2ccc(C)c(Cl)c2)S(C)(=O)=O)cc1`, -3.13% (inactive). With `COc1ccc(NC(=O)N(C)C[C@@H]2Oc3c(NC(=O)NC4CCCCC4)cccc3C(=O)N([C@H](C)CO)C[C@H]2C)cc1` the figure was -1.16% (inactive); with `COc1ccc(-c2cc(C(F)(F)F)n3nc(C(=O)NCCCN4CCOCC4)cc3n2)cc1OC`, 2.66% (inactive). For `C[C@@H]1CN([C@@H](C)CO)C(=O)Cc2cc(NC(=O)CCCCCC(=O)Nc3ccccc3N)ccc2O[C@@H]1CN(C)C(=O)NC1CCCCC1`, the inhibition is 8.04% (inactive).

For the compound `COc1ccc(CN(C)C[C@@H]2Oc3ccc(NC(=O)Nc4ccc(OC)cc4)cc3CC(=O)N([C@H](C)CO)C[C@H]2C)cc1`, the inhibition was 22% (inactive).

Consider `C[C@H]1CN([C@@H](C)CO)C(=O)Cc2cc(NC(=O)C3CCCCC3)ccc2O[C@H]1CN(C)C(=O)Nc1ccc(C(F)(F)F)cc1`, for which the inhibition was 11.2% (inactive). Consider `CCOC(=O)c1nnn2c3ccccc3c(=O)n(C)c12`, for which the inhibition was -3.54% (inactive). With `O=C(CSc1nc2sc3c(c2c(=O)[nH]1)CCC3)Nc1ccccc1C(F)(F)F` the figure was 26% (inactive); with `COc1cc(C2OC(c3ccc(O)c(OC)c3)C(C)(O)C2C)ccc1O` (centres undefined), 119% (active). For the compound `CN1C(=O)C(O)(CC(=O)c2ccco2)c2cc([N+](=O)[O-])ccc21` (centres undefined), the inhibition was 36.2% (inactive). Regarding `CCc1cc(C)cc(OCC(O)Cn2cnc3ccccc32)c1` (centres undefined), the inhibition is 50.9% (inactive). `Cc1ccc(S(=O)(=O)N(C)C[C@H]2Oc3ccc(NC(=O)C4CC4)cc3C(=O)N([C@H](C)CO)C[C@H]2C)cc1`: the inhibition was 32.5% (inactive).

Take `COc1ccc(S(=O)(=O)Nc2ccc3c(c2)CC(=O)N([C@@H](C)CO)C[C@@H](C)[C@@H](CN(C)C(=O)Nc2c(C)noc2C)O3)cc1`: the inhibition was -6.01% (inactive). In the case of `Nc1nnc(SCC(=O)Nc2ccc(F)c(Cl)c2)s1` it was 10% (inactive). In the case of `C[C@@H]1CN([C@H](C)CO)C(=O)c2cccc(NC(=O)c3nc4ccccc4s3)c2O[C@@H]1CN(C)Cc1ccc(Oc2ccccc2)cc1` it was 54.9% (inactive). `Nc1nnc(SCC(=O)Nc2ccc(Cl)cc2O)s1`: the inhibition is 14.9% (inactive). With `Cc1noc(C)c1NC(=O)N(C)C[C@@H]1Oc2ccc(NC(=O)Nc3ccc(C(F)(F)F)cc3)cc2C(=O)N([C@H](C)CO)C[C@@H]1C` the figure was 7.38% (inactive); with `Cc1ccc([N+](=O)[O-])cc1N(CC(=O)Nc1ccc(Cl)c(C(F)(F)F)c1)S(C)(=O)=O`, 67.2% (inactive); with `O=C(CC1SC(=NC2CC3C=CC2C3)NC1=O)Nc1ccccc1Cl` (centres undefined), 8.48% (inactive).
